# Bioassay records (PubChem)
# An excerpt weighted towards active compounds, which were near 1.7% of everything screened.
# CFTR F508del cor: correctors of CFTR F508del function in bronchial epithelial cells | CFBE cells, YFP halide quenching; stimulated with forskolin plus potentiator P3; % fluorescence drop versus neutral controls | activity (quench increase), % at 7.58 µM | 350,000 tested, 0.36% active;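 active = mean added fluorescence quench of at least 8% versus neutral control, with both replicates also reaching 8%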;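 note: cells transiently co-express mutant CFTR-F508del with the halide-sensitive YFP; corrector assay measuring rescue of mutant channel to the surface after 24 h compound exposure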
# Vif inh: blocks HIV Vif function; HEK293T cells, Vif self-association by quenched fluorescence, imaging, 24 h; inhibition, % at 7.49 µM; 340,000 tested, 0.35% active; in the data active = inhibition above about 50%, passing the limit was not always enough
# FGF22 binding: shifts melting point of recombinant human FGF22; Q9HCT0; recombinant FGF22 thermal shift, SYPRO orange fluorescence; percent of sucrose octasulfate shift, DMSO zero; activity (Tm shift, normalised), % at 9.99 µM; 340,000 tested, 1.5% active; AID 651658;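 active = mean Tm shift, scaled 0 neutral to 100 positive control, at about 1.3% or above, every replicate too, limit read from the data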
# Target sequence (Q9HCT0 whole entry, looked up): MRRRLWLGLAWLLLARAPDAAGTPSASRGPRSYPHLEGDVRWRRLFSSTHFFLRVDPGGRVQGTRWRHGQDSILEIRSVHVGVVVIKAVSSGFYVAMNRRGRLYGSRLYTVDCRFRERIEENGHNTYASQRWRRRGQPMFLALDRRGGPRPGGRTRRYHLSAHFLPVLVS
# Numbers stand for hits; - = inactive; ? = inconclusive; . = no result shown.
SMILES,CFTR F508del cor,Vif inh,FGF22 binding
O=C(c1ccccc1F)N1CC(=O)N2[C@H](CO)[C@H](c3ccc(-c4ccc(F)cc4)cc3)[C@H]2C1,-,.,-
N#CCCn1cc(C(=O)Nc2ccc(C(=O)O)cc2)c(-c2cccs2)n1,-,-,-
S=C1NCN(Cc2ccco2)CN1CCc1ccccc1,-,-,-
CC(C)CN(C[C@H]1N[C@H](CO)[C@H]1c1ccccc1)C(=O)CN(C)C,-,.,-
C[C@@H]1CN([C@H](C)CO)S(=O)(=O)c2ccc(Br)cc2O[C@H]1CN(C)C(=O)CN(C)C,-,.,-
COc1ccc(CCNC(=O)CSc2nc(C)cs2)cc1,.,-,-
COc1ccc(S(=O)(=O)N[C@@H]2CC[C@H](CC(=O)N3CCN(c4ccccc4)CC3)O[C@@H]2CO)cc1,-,.,-
CCc1nc(Sc2nnnn2-c2ccccc2)c2c3c(sc2n1)CCCC3,.,-,-
Cc1ccc(NC(=O)Nc2ccc(F)cc2)cc1Cl,-,-,43
CCN(CCCNC(=O)C1CCC(=O)N1Cc1ccc(C)cc1)c1cccc(C)c1 (stereo not drawn),.,51.5,.
O=[N+]([O-])c1ccc(C[n+]2cccc3c4ccccc4ccc32)cc1,-,-,43
CN1C(=O)c2cc(NC(=O)c3cccc(F)c3)ccc2OC[C@H]2O[C@H](CC(=O)N3CCc4ccccc4C3)CC[C@@H]21,-,.,-
O=C(CN1C(=O)NC(Cc2c[nH]c3ccccc23)C1=O)Nc1ccccc1Br (stereo not drawn),-,-,-
CCNC1=C(Cl)C(=O)c2ccccc2C1=O,.,-,.
Nc1cccc(C(=O)OCC(=O)Nc2cccc3c2C(=O)c2ccccc2C3=O)c1,.,-,.
COc1ccc(OC)c2[nH]c(=O)c(CCNC(=O)c3cccs3)cc12,-,-,43.9
COc1ccc(-c2cc(NC=O)c3ncc(-c4cccc(C(F)(F)F)c4)n3c2)c(OC)c1,-,-,-
CC1(C)CC(=O)C2=C(C1)NC1=C(C(=O)c3ccccc31)C2c1cccnc1 (stereo not drawn),-,-,44
CCOCCCN1CN(Cc2ccco2)CNC1=S,-,-,43
O=C(CCn1nnc2ccccc21)NNC(=O)C1CCCCC1,-,-,.
COc1ccccc1CCC(=O)Nc1ccc(C)cc1Cl,-,-,43
COc1cccc(C2=CC(c3ccccc3)n3nnnc3N2)c1 (stereo not drawn),15,-,-
CNC[C@H]1OCCCC[C@H](C)Oc2ccc(NS(=O)(=O)c3ccc(C)cc3)cc2C(=O)N([C@H](C)CO)C[C@@H]1C,-,.,-
O=C1NC[C@@H](CCCCN2C[C@H](Cc3ccccc3)N(CC3CCCCC3)C(=O)C2=O)N(Cc2ccccc2)C1=O,-,.,5.4
Cn1cnc(S(=O)(=O)N2CCCCN3[C@H](CO)[C@@H](c4ccc(C#CC5CCCC5)cc4)[C@@H]3C2)c1,-,.,-
SMILES,CFTR F508del cor,Vif inh,FGF22 binding
O=C(NN=C1CCCCCC1)c1ccc2c(c1)OCO2,-,-,43
O=C(C[C@H]1CC[C@@H]2[C@H](COC[C@@H](O)CN2Cc2ccc(Cl)cc2)O1)NCc1cccc(F)c1,-,.,-
COc1ccc(N(CC(=O)Nc2ccccc2C(=O)N2CCOCC2)S(=O)(=O)c2ccc(F)cc2)cc1,.,-,.
CN1C(=O)c2cc(NC(=O)c3cccc(F)c3)ccc2OC[C@H]2O[C@H](CC(=O)NCc3ccccc3Cl)CC[C@@H]21,-,.,-
C[C@H]1CCCCO[C@@H](CN(C)C(=O)NC2CCCCC2)[C@@H](C)CN([C@@H](C)CO)C(=O)c2cc(NS(=O)(=O)c3ccccc3)ccc2O1,-,.,-
O=C(C[C@H]1CC[C@H]2[C@@H](COC[C@@H](O)CN2Cc2ccccc2F)O1)N[C@@H]1CCN(Cc2ccccc2)C1,-,.,-
C[C@@H]1CN([C@H](C)CO)C(=O)c2cc(NS(=O)(=O)c3cn(C)cn3)ccc2O[C@H]1CN(C)S(=O)(=O)c1ccc(F)cc1,-,.,-
O=C(C[C@H]1C[C@@H]2c3cc(NC(=O)C4CCC4)ccc3O[C@@H]2[C@@H](CO)O1)NCc1cc(F)ccc1F,-,.,-
C[C@@H]1CN([C@@H](C)CO)S(=O)(=O)c2ccc(C#Cc3ccc(F)cc3)cc2O[C@H]1CN(C)C(=O)NC1CCCCC1,-,.,-
CN(CC(=O)NC1CC(C)(C)NC(C)(C)C1)S(=O)(=O)c1cc(Cl)ccc1Cl,-,-,43
COc1cccc2c1C(=O)c1c(O)c3c(c(O)c1C2=O)CC(O)(C(C)=O)CC3OC1CC(O)C(O)C(C)O1 (stereo not drawn),19.4,-,-
Nc1c(C(=O)O)cnc2nc(N3CCOCC3)nn12,-,-,-
COc1ccccc1NC(=O)c1ccc(C(=O)Nc2ccccc2OC)nc1,-,?,-
C[C@H](CO)N1C[C@H](C)[C@H](CN(C)S(=O)(=O)c2cccs2)OCCCC[C@H](C)Oc2ccc(N(C)C)cc2C1=O,-,.,.
N#C[C@H]1[C@@H](c2ccccc2C2=CCCC2)[C@@H](CO)N1C(=O)CN1CCOCC1,-,.,-
COc1ccc(/C=N/NC(=O)c2c(C)nnn2-c2nonc2N)cc1OC,-,-,43.3
CCN(C[C@@H]1[C@@H](c2ccc(C3=CCCCC3)cc2)[C@@H](CO)N1C(C)=O)C(C)=O,-,.,.
CC(C)CCN1CCN(Cc2cccs2)CC1CCO (stereo not drawn),-,-,43
CN(C)C(=O)C[C@H]1C[C@H]2c3cc(NC(=O)Nc4ccccc4)ccc3O[C@H]2[C@@H](CO)O1,-,.,-
CCN1CCN(CCCN(Cc2ccco2)C(=S)Nc2ccc(Cl)cc2)CC1,-,?,-
CC(C)(CO)CNC(=O)CCc1nnc(Cc2ccc(-c3ccccc3)cc2)o1,-,-,-
CN(CC(=O)O)S(=O)(=O)c1cc(Cl)ccc1Cl,-,-,-
CN1CCN(C(=O)C[C@H]2CC[C@@H]3[C@@H](COc4ccc(NC(=O)c5ccc(F)c(F)c5)cc4C(=O)N3C)O2)CC1,-,.,-
C[C@@H]1CN([C@@H](C)CO)C(=O)c2cc(-c3ccc(F)cc3)cnc2O[C@H]1CN(C)C(=O)NC1CCCC1,-,.,-
CCOP(=O)(OCC)c1nc(-c2ccc(Cl)cc2)oc1NCc1ccccc1,-,-,43
SMILES,CFTR F508del cor,Vif inh,FGF22 binding
CS(=O)(=O)N1[C@@H]2c3ccc(C4=CCCCC4)c(=O)n3C[C@@H]2[C@@H](CO)[C@@H]1C(=O)NCc1ccncc1,-,.,-
CC(CCC(=O)O)C1CCC2C3CCC4C[C@H](O)CCC4(C)C3CC(=O)C12C (stereo partly drawn),-,52.6,-
COc1cc2cc(OC(C)=O)c3cc4c(cc3c2c(OC)c1OC)OCO4,-,.,-
C[C@H](CO)N1C[C@H](C)[C@@H](CN(C)C(=O)NC2CCCC2)Oc2cc(C#Cc3ccc(F)cc3)ccc2S1(=O)=O,-,.,-
C[C@H](CO)N1C[C@H](C)[C@@H](CN(C)C(=O)NC2CCCCC2)Oc2cc(C#Cc3ccc(F)cc3)ccc2S1(=O)=O,8.5,.,-
CCOC(=O)C(CC)/C(C)=N/NC(=O)c1ccc([N+](=O)[O-])cc1 (stereo not drawn),.,-,.
COc1cccc(C2=CC(c3ccc(N(C)C)cc3)n3nnnc3N2)c1 (stereo not drawn),.,-,.
CCC(C(=O)OCC(=O)C1(O)CCC2C3CCC4=CC(=O)CCC4(C)C3C(O)CC21C)C(C)C (stereo not drawn),8.2,-,-
Cc1ccc(C(=O)N/C(=C\c2sccc2C)C(=O)NCc2ccncc2)cc1,.,-,.
CCOc1cc(CNc2ncn[nH]2)ccc1OCC(=O)NC(C)(C)C,-,-,43
CCOc1ccc(CCNC(=O)COC(=O)COc2ccccc2C)cc1OCC,-,-,-
